Inconclusive results are not listed. Active and inactive are the calls of the source. Unless noted, calls follow the shape of the dose curve; as a rule, active = well fitted curve in the direction sought with a large enough effect; inconclusive = small, poorly fitted or top-dose-only effect, or another doubt; inactive = no such curve, though single readings can be large; an effect the other way counts as inactive or inconclusive.
What was measured:
[1] = biological target: Rap guanine nucleotide exchange factor 3 (Homo sapiens) (UniProt O95398); assay: Confirmatory qHTS for antagonist of cAMP-regulated guanine nucleotide exchange factor 3 (EPAC1) (AID 1645880); details: EPAC1 Rap1B-BODIPY-GDP exchange, fluorescence; activity, negative = inhibition: at 115 µM (top of the series);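 also: plate controls were DMSO only for no effect and full effect of the ATA control for full effect; nearly all actives have a fitted effect of over 55% in size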
Rap guanine nucleotide exchange factor 3 (Homo sapiens), sequence (O95398 whole entry, looked up): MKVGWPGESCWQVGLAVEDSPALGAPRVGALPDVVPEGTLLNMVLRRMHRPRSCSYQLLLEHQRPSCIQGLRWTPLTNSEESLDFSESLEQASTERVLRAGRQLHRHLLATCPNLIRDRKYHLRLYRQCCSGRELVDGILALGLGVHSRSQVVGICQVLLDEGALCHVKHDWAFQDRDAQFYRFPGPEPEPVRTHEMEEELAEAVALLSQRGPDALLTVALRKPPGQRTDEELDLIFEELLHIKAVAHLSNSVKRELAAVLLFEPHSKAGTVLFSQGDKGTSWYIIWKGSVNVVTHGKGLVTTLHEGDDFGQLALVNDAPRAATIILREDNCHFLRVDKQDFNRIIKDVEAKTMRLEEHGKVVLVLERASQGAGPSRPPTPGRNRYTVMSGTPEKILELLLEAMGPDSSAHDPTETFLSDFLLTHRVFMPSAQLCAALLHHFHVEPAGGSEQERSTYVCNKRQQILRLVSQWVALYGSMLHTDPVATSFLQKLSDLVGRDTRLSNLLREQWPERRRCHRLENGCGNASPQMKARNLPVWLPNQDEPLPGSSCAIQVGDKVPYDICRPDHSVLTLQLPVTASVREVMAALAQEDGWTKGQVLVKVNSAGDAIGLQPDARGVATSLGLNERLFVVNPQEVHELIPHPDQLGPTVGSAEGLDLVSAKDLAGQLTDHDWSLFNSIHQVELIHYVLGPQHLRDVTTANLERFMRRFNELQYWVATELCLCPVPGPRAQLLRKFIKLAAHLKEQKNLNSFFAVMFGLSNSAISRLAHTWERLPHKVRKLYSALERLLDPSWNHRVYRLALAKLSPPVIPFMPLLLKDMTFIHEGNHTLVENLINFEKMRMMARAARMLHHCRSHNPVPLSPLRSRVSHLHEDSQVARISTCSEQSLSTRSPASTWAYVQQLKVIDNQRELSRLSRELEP
Procedure, shortened: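 Released BODIPY-GDP fluoresces less than Rap1-bound BODIPY-GDP; the signal is followed at 480/540 nm at 5-min intervals over 30 min, after 5 min at room temperature. Reactions contain 100 nM EPAC1, 250 nM RAP1B-BODIPY-GDP and 50 uM GDP; results are normalized to ATA and DMSO.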

[2] = biological target: Rap guanine nucleotide exchange factor 3 (Homo sapiens) (UniProt O95398); assay: Confirmatory qHTS for agonist of cAMP-regulated guanine nucleotide exchange factor 3 (EPAC1) (AID 1645881); also: nearly all actives have a fitted effect of over 75% in size; also: potency is read from the fitted curve at half-maximal effect;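 as to activation: EPAC1 catalysed release of BODIPY-GDP from Rap1B seen as fluorescence loss; 100% = effect of cAMP agonist control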
[3] = biological target: Rap guanine nucleotide exchange factor 4 (Homo sapiens) (UniProt Q8WZA2); assay: Confirmatory qHTS for agonist of cAMP-regulated guanine nucleotide exchange factor 4 (EPAC2) (AID 1645884);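 also: nucleotide exchange releases bodipy-GDP from Rap1 and this lowers its fluorescence; nearly all actives have a fitted effect of over 65% in size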; also: potency is read from the fitted curve at half-maximal effect; as to activation: % is scaled to controls: 0 for no effect and ±100 for the full control effect
Rap guanine nucleotide exchange factor 4 (Homo sapiens), sequence (Q8WZA2 whole entry, looked up): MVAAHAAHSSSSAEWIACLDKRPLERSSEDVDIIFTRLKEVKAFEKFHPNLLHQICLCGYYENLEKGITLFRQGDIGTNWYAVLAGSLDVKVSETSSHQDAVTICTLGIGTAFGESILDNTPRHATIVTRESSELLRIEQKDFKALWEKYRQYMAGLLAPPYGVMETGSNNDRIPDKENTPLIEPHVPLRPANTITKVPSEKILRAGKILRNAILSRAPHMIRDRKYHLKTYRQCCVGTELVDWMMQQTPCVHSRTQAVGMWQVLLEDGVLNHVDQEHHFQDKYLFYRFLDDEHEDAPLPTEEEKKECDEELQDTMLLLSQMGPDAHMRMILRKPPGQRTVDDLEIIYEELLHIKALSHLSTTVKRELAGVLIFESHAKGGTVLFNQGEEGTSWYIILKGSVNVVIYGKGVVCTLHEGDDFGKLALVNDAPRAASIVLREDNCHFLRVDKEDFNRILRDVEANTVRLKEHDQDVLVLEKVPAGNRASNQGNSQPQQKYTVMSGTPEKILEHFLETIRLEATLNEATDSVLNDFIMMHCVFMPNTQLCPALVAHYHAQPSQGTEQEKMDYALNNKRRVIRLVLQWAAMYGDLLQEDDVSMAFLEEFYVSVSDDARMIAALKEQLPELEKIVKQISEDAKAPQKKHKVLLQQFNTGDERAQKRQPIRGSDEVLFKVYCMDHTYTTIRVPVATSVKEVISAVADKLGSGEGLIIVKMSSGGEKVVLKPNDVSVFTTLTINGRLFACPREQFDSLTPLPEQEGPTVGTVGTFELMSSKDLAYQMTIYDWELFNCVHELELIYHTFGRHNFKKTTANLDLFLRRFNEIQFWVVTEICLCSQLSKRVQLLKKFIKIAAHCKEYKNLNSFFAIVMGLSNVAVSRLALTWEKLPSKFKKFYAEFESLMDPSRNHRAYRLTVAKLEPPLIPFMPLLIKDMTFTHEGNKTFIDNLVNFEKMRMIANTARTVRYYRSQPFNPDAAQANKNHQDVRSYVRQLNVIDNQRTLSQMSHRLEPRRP

[4] = biological target: Rap guanine nucleotide exchange factor 4 (Homo sapiens) (UniProt Q8WZA2); assay: Confirmatory qHTS for antagonist of cAMP-regulated guanine nucleotide exchange factor 4 (EPAC2) (AID 1645885); also: nearly all actives have a fitted effect of over 25% in size; also: potency is read from the fitted curve at half-maximal effect; as to activity change, negative = inhibition: % is scaled to controls: 0 for no effect and ±100 for the full control effect
[5] = biological target: Rap guanine nucleotide exchange factor 3 (Homo sapiens) (UniProt O95398); assay: Counterscreen qHTS for agonist of cAMP-regulated guanine nucleotide exchange factor 3 (EPAC1) (AID 1645889); also: nearly all actives have a fitted effect of over 40% in size; also: potency is read from the fitted curve at half-maximal effect; as to activation: % of control where 0% means no effect
Procedure, shortened: (§1)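 Measured: fluorescence of BODIPY-GDP bound to Rap1B, which falls as exchange proceeds. Conditions include 50 uM competing GDP, 5 and 30 min reads, and a later cAMP challenge for antagonist detection.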

[6] = biological target: Tumor susceptibility gene 101 protein (Homo sapiens) (UniProt Q99816); assay: qHTS Assay for Iinhibitors of HIV-1 Budding by Blocking the Interaction of PTAP/TSG101: Hit Validation (AID 651600); also: potency is read from the fitted curve at half-maximal effect; nearly all actives have a fitted effect of over 70% in size
Tumor susceptibility gene 101 protein (Homo sapiens), sequence (Q99816 whole entry, looked up, the tested form may be a part): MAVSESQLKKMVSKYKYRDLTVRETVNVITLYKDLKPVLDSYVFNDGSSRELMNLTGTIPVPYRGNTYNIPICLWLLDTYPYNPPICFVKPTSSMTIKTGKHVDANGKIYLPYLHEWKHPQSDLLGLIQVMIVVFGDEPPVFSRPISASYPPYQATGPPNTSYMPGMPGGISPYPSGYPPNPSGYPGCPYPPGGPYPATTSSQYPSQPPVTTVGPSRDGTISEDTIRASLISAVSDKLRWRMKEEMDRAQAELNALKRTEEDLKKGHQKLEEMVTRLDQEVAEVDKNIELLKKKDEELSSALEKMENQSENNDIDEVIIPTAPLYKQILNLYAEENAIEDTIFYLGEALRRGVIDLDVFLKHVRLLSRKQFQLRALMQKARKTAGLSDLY
Procedure, shortened: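 Tsg101 binding domain 10 uM + FITC-PTAP peptide 50 nM (final), 10 mM HEPES pH 7.5/0.15 M NaCl/0.01% Tween 20/3 mM EDTA/0.1 mM TCEP; 20 min RT; FP read, FITC filters.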

[7] = biological target: Lysosomal acid glucosylceramidase (Homo sapiens) (UniProt P04062); assay: Glucocerebrosidase-p2 (AID 348; in the data active = potency below about 10 µM; also: potency is read from the fitted curve at half-maximal effect); details: purified GBA, blue fluorogenic substrate, 40 min
Lysosomal acid glucosylceramidase (Homo sapiens), sequence (P04062 whole entry, looked up): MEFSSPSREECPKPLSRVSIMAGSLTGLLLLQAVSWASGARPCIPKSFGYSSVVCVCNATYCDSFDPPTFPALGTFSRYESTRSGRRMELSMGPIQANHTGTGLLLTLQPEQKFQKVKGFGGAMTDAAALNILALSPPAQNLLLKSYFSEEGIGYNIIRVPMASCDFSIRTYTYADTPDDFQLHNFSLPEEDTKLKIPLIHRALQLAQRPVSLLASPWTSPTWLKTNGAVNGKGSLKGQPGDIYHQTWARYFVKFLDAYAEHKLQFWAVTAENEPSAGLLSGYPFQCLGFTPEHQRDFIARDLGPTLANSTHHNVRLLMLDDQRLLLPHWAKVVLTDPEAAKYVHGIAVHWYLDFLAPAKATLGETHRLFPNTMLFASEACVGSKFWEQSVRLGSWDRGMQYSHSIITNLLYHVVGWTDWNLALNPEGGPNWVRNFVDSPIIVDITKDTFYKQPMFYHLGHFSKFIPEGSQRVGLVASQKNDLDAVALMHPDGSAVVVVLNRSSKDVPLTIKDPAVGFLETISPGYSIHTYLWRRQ
Procedure, shortened: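 Normal human glucocerebrosidase (0.2 nM) with blue fluorogenic substrate (80 uM final) in citrate/phosphate pH 5.9 with 10mM sodium taurocholate, 0.01% tween-20; 40 min RT, NaOH/glycine stop; fluorescence Ex 365/Em 440; AC50 from a titration from 0.6 nM upwards.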

[8] = AP1 Signaling Pathway (AID 357; active = well fitted curve in either direction with a large enough effect, not every such curve was filed as active; also: % is scaled to controls: 0 for no effect and ±100 for the full control effect); details: ME-180 AP-1-bla reporter, EGF-induced, beta-lactamase ratio, 5 h; at 7.69 µM (top of the series) unless noted
Procedure, shortened: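 ME-180 cells with beta-lactamase reporter under AP-1 response element, stimulated with EC50 EGF; compounds tested in titration series, 5 h at 37 °C. CCF4 substrate added 2.5 h at room temperature; 460/530 nm emission ratio gave %activity and AC50.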

[9] = biological target: Cytochrome P450 1A2 (Homo sapiens) (UniProt P05177); assay: p450-cyp1a2 (AID 410; calls by dose curve; also: potency is read from the fitted curve at half-maximal effect)
Procedure, shortened: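 20nM CYP1A2, 100uM Luciferin-ME (=Km), 100mM KPO4; cpd 10 min RT; +NADPH regen, 60 min RT; stop/detect 20 min; luminescence. Normalized to furafylline 57 uM = full inhibition.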

[10] = NFAT Signaling Pathway (AID 444; active = well fitted curve in either direction with a large enough effect, not every such curve was filed as active;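 also: carbachol stimulus at about its EC50 of 1 µM final; % is scaled to controls: 0 for no effect and ±100 for the full control effect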); details: Jurkat NFAT-bla M1, carbachol, beta-lactamase ratio, 5 h; at 7.69 µM (top of the series) unless noted
Procedure, shortened: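 Jurkat cells carrying an NFAT-driven β-lactamase reporter and co-transfected muscarinic M1 receptor were treated with compound plus carbachol (1 uM final, an EC50 level) for 5 h at 37 °C. CCF4 loading followed for 1 h at RT; 460/530 nm ratio gave %activity.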

[11] = biological target: Glucocorticoid receptor (Homo sapiens) (UniProt P04150); assay: GR-GFP Redistribution (AID 450;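 active = compounds whose dose series gives a full or clear partial fitted curve of increased nuclear translocation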; also: potency is read from the fitted curve at half-maximal effect); details: U2OS GR-GFP nuclear translocation, laser cytometry, 2 h
Glucocorticoid receptor (Homo sapiens), sequence (P04150 whole entry, looked up, the tested form may be a part): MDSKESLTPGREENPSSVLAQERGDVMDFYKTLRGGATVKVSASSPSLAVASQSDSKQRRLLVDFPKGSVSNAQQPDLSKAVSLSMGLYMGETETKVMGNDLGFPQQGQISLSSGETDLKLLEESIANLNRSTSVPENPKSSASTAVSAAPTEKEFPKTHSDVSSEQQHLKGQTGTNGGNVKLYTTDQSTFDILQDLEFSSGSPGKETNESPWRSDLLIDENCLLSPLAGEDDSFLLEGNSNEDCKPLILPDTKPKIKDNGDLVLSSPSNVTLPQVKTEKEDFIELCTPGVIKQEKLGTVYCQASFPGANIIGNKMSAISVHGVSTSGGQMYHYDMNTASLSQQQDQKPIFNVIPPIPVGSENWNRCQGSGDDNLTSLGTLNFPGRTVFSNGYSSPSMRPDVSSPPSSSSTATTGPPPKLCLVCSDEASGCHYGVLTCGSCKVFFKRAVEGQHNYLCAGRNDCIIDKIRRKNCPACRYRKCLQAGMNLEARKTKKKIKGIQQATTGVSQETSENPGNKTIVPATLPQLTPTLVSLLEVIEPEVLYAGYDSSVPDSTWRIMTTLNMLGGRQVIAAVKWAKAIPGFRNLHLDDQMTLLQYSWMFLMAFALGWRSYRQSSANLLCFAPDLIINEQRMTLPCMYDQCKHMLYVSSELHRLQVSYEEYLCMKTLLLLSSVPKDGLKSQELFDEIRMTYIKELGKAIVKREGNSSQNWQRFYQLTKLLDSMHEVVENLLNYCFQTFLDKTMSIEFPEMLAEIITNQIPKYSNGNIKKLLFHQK

[12] = biological target: Glucocorticoid receptor (Homo sapiens) (UniProt P04150); assay: GR-EFC Redistribution (AID 451; calls by dose curve; also: potency is read from the fitted curve at half-maximal effect); details: CHO-K1 GR-EFC translocation, beta-gal luminescence, 2 h
Procedure, shortened: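 CHO-K1 cells stably expressing nuclear-localized β-gal enzyme acceptor and GR fused C-terminally to the enzyme donor fragment; ligand-driven nuclear translocation restores β-gal by complementation. Compounds titrated up to 46 uM final, 2 h at 37 °C; luminescence read.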

[13] = biological target: 3',5'-cyclic-AMP phosphodiesterase 4B (Homo sapiens) (UniProt Q07343); assay: qHTS Assay for Inhibitors of PDE-IV (AID 607; active = well fitted activation curve with a large enough effect in the main read-out, with a control signal flat, not every such curve was filed as active; also: % of control where 0% means no effect)
3',5'-cyclic-AMP phosphodiesterase 4B (Homo sapiens), sequence (Q07343 whole entry, looked up): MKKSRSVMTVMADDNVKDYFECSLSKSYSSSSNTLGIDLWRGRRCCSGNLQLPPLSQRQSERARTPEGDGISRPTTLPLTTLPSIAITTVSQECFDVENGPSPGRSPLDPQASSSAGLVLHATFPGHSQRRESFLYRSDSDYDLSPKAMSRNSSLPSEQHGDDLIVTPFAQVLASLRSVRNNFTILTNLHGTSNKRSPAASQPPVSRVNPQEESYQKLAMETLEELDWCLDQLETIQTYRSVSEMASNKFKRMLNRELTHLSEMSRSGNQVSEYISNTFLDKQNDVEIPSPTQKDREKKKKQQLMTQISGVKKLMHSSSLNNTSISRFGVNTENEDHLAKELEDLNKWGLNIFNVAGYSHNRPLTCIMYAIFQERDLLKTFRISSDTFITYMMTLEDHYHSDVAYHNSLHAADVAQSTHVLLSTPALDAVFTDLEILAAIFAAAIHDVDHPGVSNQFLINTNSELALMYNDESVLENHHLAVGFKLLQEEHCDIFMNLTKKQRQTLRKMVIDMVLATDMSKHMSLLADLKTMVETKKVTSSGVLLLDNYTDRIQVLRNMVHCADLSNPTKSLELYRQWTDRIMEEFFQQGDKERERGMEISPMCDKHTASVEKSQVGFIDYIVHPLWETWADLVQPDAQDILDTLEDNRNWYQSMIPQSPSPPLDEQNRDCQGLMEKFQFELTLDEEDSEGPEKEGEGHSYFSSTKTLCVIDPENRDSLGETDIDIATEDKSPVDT
Procedure, shortened: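 The readout is membrane depolarisation from a cAMP-sensing CNG channel, detected with a potential dye at ex 535/em 590. Cells were HEK293-derived (endogenous PDE-IV) at 1000 cells/well, titrated up to 22.9 uM final.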

[14] = biological target: Cytochrome P450 3A4 (Homo sapiens) (UniProt P08684); assay: qHTS Assay for Activators of Cytochrome P450 3A4 (AID 885); also: nearly all actives have a fitted effect of over 65% in size
Procedure, shortened: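 Activators are scored by enhanced luminescence from CYP3A4 conversion of luciferin-PPXE (25uM, equal to KM) to luciferin, after 60 min at RT with an NADPH-regenerating system.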

[15] = qHTS Assay for Identification of Small Molecule Agonists for Hypoxia Response Element Signaling Pathway (AID 914; active = well fitted activation curve with a large enough effect in the signal ratio, with a control signal flat, not every such curve was filed as active; the % refers to the signal ratio; also: potency is read from the fitted curve at half-maximal effect); details: ME-180 (cervical carcinoma) HRE-bla reporter, beta-lactamase ratio, CoCl2, 17 h; activation: active compounds read high
Procedure, shortened: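 Compounds in a titration series were added to ME-180 reporter cells alongside an EC50 level of CoCl2. After 17 hours, beta-lactamase activity was read as the 460nm/530nm emission ratio of CCF4, giving AC50 values.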

[16] = biological target: Dual specificity protein kinase CLK4 (Homo sapiens) (UniProt Q9HAZ1); assay: qHTS Assay for Inhibitors of CDC-like Kinase 4 (Kinase-Glo Assay) (AID 1770); also: % is scaled to controls: 0 for no effect and ±100 for the full control effect; nearly all actives have a fitted effect of over 65% in size
Dual specificity protein kinase CLK4 (Homo sapiens), sequence (Q9HAZ1 whole entry, looked up): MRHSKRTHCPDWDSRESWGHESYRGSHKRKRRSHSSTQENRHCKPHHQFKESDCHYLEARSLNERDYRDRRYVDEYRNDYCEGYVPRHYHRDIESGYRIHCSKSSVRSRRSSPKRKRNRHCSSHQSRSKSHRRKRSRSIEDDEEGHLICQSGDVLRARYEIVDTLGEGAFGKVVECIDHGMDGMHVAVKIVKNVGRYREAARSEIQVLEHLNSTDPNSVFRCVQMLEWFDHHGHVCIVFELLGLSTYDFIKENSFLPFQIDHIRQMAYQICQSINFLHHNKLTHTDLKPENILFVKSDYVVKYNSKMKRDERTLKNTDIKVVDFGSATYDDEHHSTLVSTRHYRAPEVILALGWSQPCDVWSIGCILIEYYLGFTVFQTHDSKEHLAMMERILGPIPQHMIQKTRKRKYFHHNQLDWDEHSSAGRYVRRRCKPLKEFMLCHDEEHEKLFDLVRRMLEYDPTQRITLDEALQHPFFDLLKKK
Procedure, shortened: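 Readout: Kinase-Glo luminescence from ATP left after a 4.5 h room-temperature reaction of 25 nM Clk4 with 100 uM RS peptide and 1 uM ATP (final). Buffer: 25 mM Tris pH 7.5, 10 mM MgCl2.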

[17] = biological target: Dual specificity protein kinase CLK4 (Homo sapiens) (UniProt Q9HAZ1); assay: qHTS Assay for Inhibitors of CDC-like Kinase 4 (ADP-Glo Assay) (AID 1771); also: % is scaled to controls: 0 for no effect and ±100 for the full control effect; nearly all actives have a fitted effect of over 70% in size
Procedure, shortened: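 25 nM Clk4, 100 uM RS peptide, 1 uM ATP (final); 2 mM MgCl2, 0.5 mM EGTA, 2.5 mM DTT, 0.01% Triton X-100; 1 hr RT. ADP-Glo readout: ATP depletion 45 min, conversion/luciferase 30 min, luminescence.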

[18] = biological target: Dual specificity protein kinase CLK4 (Homo sapiens) (UniProt Q9HAZ1); assay: qHTS Assay for Inhibitors of CDC-like Kinase 4 (ADP-FP Assay) (AID 1795);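 also: recombinant human CLK4 phosphorylating RS repeat peptide at 1 µM ATP; % is scaled to controls: 0 for no effect and ±100 for the full control effect; nearly all actives have a fitted effect of over 60% in size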
Procedure, shortened: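 FP readout: Orange Transcreener ADP2 tracer (4 nM) plus ADP antibody, read after 30 min at room temperature. Kinase step: 6.25 nM Clk4, 100 uM RS peptide, 1 uM ATP, pH 7.5, 1 h.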

[19] = biological target: Rap guanine nucleotide exchange factor 3 (Homo sapiens) (UniProt O95398); assay: Counterscreen qHTS for antagonist of cAMP-regulated guanine nucleotide exchange factor 3 (EPAC1) (AID 1645888); also: % of control where 0% means no effect
Procedure, shortened: as §1

CCOc1ccc(CNC(=O)c2ccccc2NC(=O)c2nsc3ccccc23)cc1
inactive: Potency [1] | Potency [2] | Potency [3] | outcome [4] inactive [at 12.7 µM] | Potency [5]

CCCN(CCC)c1nc(-c2ccccn2)nc2ccccc12
inactive: Potency [1] | Potency [2] | activation [3] -0.687% [at 17.1 µM, percent relative to cAMP agonist control] | Potency [4] | activation [5] 0.395% [at 30.8 µM]

CCOC(=O)N1CCC2CC1c1cc(-c3cccc(OC)c3)ccc12 (stereo not drawn)
inactive: Potency [1] | Potency [2] | Potency [3] | Potency [4] | Potency [5]

CSC1=NSC2=NC(=O)/C(=C/c3coc4ccccc4c3=O)C(=N)N12
active: Potency [6] 18.3 µM | Potency [2] 89.1 µM | Potency [3] 100 µM | Potency [5] 39.8 µM
inactive: Potency [1] | Potency [4]

Oc1ccc2ccc3cccc[n+]3c2c1
active: Potency [6] 4.11 µM | Potency [2] 112 µM | Potency [3] 100 µM | Potency [5] 39.8 µM
inactive: Potency [1] | Potency [4]

CN1CCN(c2ncc3nc(-c4cn(C)c5ccccc45)c(=O)n(CCC#N)c3n2)CC1
active: Potency [9] 15.8 µM | Potency [15] 3.16 µM
inactive: Potency [7] > 11.4 µM | activity change, negative = inhibition [8] -1.18% | activity change, negative = inhibition [10] 23.5% | Potency [11] > 9.22 µM | Potency [12] > 46 µM | Potency [13] | outcome [14] | Potency [16] | Potency [17] | Potency [18] | Potency [1] | Potency [2] | Potency [3] | Potency [4]

CCCOc1ccccc1NC(=O)c1c(-c2ccccc2)noc1C
inactive: Potency [1] | Potency [2] | Potency [3] | Potency [19]

CCOC(=O)c1ccccc1NC(=O)COC(=O)C(Cc1c[nH]c2ccccc12)NC(C)=O (stereo not drawn)
inactive: Potency [1] | Potency [2] | Potency [3] | Potency [19]

Nc1ccc(-c2c3ccc(=O)cc-3oc3cc(O)ccc23)cc1C(=O)O
inactive: Potency [1] | Potency [4]
active: Potency [6] 23.1 µM | Potency [2] 50.1 µM | Potency [3] 100 µM | Potency [5] 50.1 µM

CCN1C(=O)c2cccc3c(N)ccc(c23)C1=O
inactive: Potency [1]
active: Potency [6] 2.06 µM | Potency [2] 100 µM | Potency [3] 100 µM | Potency [4] 75.7 µM | Potency [5] 35.5 µM
